Screens: PubChem BioAssay, National Center for Advancing Translational Sciences (NCATS)
BAZ2B block = qHTS Assay for Inhibitors of BAZ2B. Potency, µM (highest dose often 114 µM), hits mostly inhibitors. actives 4.4% (n = 360,000). AlphaScreen BAZ2B-H3K14Ac peptide displacement. Bromodomain adjacent to zinc finger domain protein 2B (Homo sapiens), Q9UIF8; also: nearly all actives have a fitted effect of over 60% in size
Target sequence (Q9UIF8 whole entry, looked up, the tested form may be a part): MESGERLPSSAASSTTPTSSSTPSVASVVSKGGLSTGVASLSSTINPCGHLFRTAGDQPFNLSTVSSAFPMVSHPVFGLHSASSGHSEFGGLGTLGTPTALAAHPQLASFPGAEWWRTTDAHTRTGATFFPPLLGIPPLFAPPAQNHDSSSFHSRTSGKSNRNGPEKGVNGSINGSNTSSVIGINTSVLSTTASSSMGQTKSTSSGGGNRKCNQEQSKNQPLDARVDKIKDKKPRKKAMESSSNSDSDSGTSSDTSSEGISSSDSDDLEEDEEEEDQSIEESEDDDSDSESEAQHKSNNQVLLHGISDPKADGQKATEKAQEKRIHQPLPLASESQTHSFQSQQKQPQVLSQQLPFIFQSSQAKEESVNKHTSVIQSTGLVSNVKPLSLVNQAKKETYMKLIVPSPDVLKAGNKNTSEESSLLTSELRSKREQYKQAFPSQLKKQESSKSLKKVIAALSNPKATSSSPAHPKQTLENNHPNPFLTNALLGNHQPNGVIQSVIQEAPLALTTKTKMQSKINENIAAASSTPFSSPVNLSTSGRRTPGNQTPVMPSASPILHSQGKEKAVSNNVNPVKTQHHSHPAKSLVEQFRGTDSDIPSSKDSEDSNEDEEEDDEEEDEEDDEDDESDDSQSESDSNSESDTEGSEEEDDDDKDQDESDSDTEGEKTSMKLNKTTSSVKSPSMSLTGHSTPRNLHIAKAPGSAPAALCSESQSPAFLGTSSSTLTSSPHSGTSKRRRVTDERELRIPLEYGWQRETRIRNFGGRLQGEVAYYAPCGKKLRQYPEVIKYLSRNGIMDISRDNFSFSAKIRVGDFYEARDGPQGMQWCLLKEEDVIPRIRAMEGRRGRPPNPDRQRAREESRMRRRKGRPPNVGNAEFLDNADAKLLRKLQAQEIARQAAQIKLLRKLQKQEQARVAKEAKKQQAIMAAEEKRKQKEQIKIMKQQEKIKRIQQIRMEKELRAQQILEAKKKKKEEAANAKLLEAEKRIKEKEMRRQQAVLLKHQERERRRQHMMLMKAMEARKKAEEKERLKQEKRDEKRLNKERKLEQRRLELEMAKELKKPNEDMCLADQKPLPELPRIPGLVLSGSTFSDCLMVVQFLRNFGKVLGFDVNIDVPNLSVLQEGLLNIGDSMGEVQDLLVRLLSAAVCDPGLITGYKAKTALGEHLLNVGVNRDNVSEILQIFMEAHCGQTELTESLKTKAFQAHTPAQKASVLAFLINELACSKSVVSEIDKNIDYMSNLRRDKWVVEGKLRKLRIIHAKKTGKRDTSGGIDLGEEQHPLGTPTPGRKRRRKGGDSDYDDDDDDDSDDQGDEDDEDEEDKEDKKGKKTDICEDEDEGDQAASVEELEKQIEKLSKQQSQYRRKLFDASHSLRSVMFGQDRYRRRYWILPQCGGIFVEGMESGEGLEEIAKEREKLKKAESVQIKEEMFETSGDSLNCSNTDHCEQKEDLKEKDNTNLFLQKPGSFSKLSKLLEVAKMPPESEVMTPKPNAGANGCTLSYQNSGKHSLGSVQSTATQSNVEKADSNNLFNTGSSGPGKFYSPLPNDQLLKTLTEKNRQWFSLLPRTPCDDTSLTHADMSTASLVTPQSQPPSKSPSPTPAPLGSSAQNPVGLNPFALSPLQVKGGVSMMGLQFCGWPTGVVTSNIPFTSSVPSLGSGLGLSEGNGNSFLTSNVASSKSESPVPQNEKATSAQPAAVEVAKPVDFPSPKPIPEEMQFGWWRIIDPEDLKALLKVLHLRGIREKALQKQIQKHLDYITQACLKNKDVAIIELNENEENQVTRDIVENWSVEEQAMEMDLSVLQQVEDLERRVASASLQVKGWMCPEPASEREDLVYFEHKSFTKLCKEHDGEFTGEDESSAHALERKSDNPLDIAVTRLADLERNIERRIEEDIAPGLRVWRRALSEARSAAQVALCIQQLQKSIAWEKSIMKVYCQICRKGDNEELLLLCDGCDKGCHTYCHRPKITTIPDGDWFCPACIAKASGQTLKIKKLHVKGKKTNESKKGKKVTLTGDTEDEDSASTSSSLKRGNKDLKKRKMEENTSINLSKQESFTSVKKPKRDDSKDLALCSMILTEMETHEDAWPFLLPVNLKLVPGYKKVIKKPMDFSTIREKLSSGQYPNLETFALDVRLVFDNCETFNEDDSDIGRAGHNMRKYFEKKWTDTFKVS
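Compounds, titrated to a top concentration of 110 uM, were incubated 30 min at room temperature with preformed BAZ2B/acetyl-K14 H3 peptide complex (50 nM each). Proximity signal was measured by AlphaScreen after 20 min with beads.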
G9a inh = qHTS Assay for Inhibitors of Histone Lysine Methyltransferase G9a; Histone-lysine N-methyltransferase EHMT2 (Homo sapiens), Q96KQ7; G9a H3K9 monomethylation, AlphaScreen, 2 h; Potency, µM (top dose mostly 102 µM), usual class: inhibitors; actives 8.8% (n = 350,000); also: nearly all actives have a fitted effect of over 75% in size
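AlphaScreen read-out: biotin-H3K9 peptide (500 nM) methylation by 20 nM enzyme with 20 uM SAM, 2 h at room temperature after 15 min compound preincubation; anti-monomethyl H3K9 antibody plus donor/acceptor beads, 10 min dark.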
Sfp inh = qHTS Assay for Inhibitors of Bacillus subtilis Sfp phosphopantetheinyl transferase (PPTase). 4'-phosphopantetheinyl transferase ffp (Bacillus subtilis), Q9F4F7. Biochemical Sfp PPTase activity, qHTS. Potency, µM, hits mostly inhibitors. actives 3.5% (n = 310,000);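 also: the enzyme is Sfp with the accession as filed and its product quenches rhodamine fluorescence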
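Buffer: 50 mM Hepes-Na pH 7.6, 10 mM MgCl2, 0.01% Nonidet P-40, 0.01% BSA. Enzyme 15 nM, pre-exposed to compound 15 min; substrates then added and fluorescence change tracked over 30 min.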
HP1b chromo inh = HTS for Inhibitors of HP1-beta Chromodomain Interactions with Methylated Histone Tails. AlphaScreen HP1-beta / biotin-H3K9me3 peptide binding. Chromobox protein homolog 1 (Homo sapiens), P83916. actives 0.56% (n = 390,000). Potency, µM (doses to about 114 µM), actives largely listed as inhibitors; also: nearly all actives have a fitted effect of over 70% in size
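AlphaScreen: HP1-beta (50 nM) preformed 30 min with biotin-H3(1-18)K9me3 peptide (50 nM) in PBS pH 7.4, 0.01% Tween-20. Compound added for 30 min at RT, then streptavidin donor/nickel chelate acceptor beads (10 ug/mL) for 30 min.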
L3MBTL1 inh = qHTS Assay for the Inhibitors of L3MBTL1; Potency, µM (titrated, usually from 57.1 µM), actives largely listed as inhibitors; AlphaScreen L3MBTL1–H3K9me1 peptide binding; Lethal(3)malignant brain tumor-like protein 1 (Homo sapiens), Q9Y468; AID 485360, 2010; actives 0.66% (n = 230,000); also: nearly all actives have a fitted effect of over 60% in size
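Displacement of a biotinylated histone H3(1-15) peptide monomethylated at Lys9 (75 nM) from L3MBTL1 (50 nM) was measured by AlphaScreen after a 30 min room-temperature compound incubation; cefsulodin titration served as intraplate control.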
JMJD2A Tudor inh = qHTS Assay for Inhibitors of JMJD2A-Tudor Domain | Lysine-specific demethylase 4A (Homo sapiens), O75164 | AlphaScreen JMJD2A-Tudor / H3K4me3 peptide binding | Potency, µM (top dose mostly 114 µM), hits mostly inhibitors | actives 4.4% (n = 390,000) | AID 504339, 2011; also: nearly all actives have a fitted effect of over 50% in size
Sfp PPTase conf = Confirmation qHTS Assay for Inhibitors of Bacillus subtilis Sfp phosphopantetheinyl transferase (PPTase); Potency, µM (top dose mostly 114 µM), most hits filed as inhibitors; shares compounds with Sfp inh; actives 79% (n = 380); AID 2701, 2010; Sfp PPTase enzymatic assay, qHTS titration
Sfp PPTase gel = Gel-Based Assay for Inhibitors of Bacillus subtilis Sfp phosphopantetheinyl transferase (PPTase); shares compounds with Sfp inh; purified Sfp, gel-based phosphopantetheinylation read-out; Potency, µM, hits mostly inhibitors; actives 20% (n = 210); AID 2707, 2010;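 active = potency below 100 µM; inconclusive = dose-dependent response but potency above 100 µM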;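 also: potency is an IC50 for inhibitors of Sfp transfer activity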
Of the large screens only hits and unclear results are named; the others gave an inactive call (follow-up assays come after a bar, where shown). Hits are enriched below; roughly 12% of the tested compounds scored in any of these assays. Unless noted, calls follow the shape of the dose curve; as a rule, active = well fitted curve in the direction sought with a large enough effect; inconclusive = small, poorly fitted or top-dose-only effect, or another doubt; inactive = no such curve, though single readings can be large; an effect the other way counts as inactive or inconclusive.

Cc1ccccc1Nc1c(-c2cccc(N(C)C)c2)nc2ccc(Br)cn12	none (no result: Sfp inh, L3MBTL1 inh)
CCOC(=O)c1c(NC(=O)c2ccccc2)sc2c1CCc1ccccc1-2	G9a inh inconclusive, Sfp inh 1.3µM | Sfp PPTase conf 13µM
CCN1CCN(C(=S)c2ccc(Cl)cc2)CC1	G9a inh inconclusive, Sfp inh 2.2µM, HP1b chromo inh inconclusive, JMJD2A Tudor inh 79µM (no result: L3MBTL1 inh) | Sfp PPTase conf 13µM | Sfp PPTase gel inactive
COc1ccc(NC2CCCN(C(=O)CCc3scnc3C)C2)cc1 (stereo not given)	G9a inh inconclusive (no result: L3MBTL1 inh)
Cc1ccc(NC(=O)C2C3CCC(O3)C2C(=O)O)cc1C (stereo not given)	none (no result: G9a inh)
COc1ccc(C)cc1S(=O)(=O)NC(C)C(=O)NC1CC1 (stereo not given)	none (no result: G9a inh, L3MBTL1 inh)
CCOC(=O)c1c(NS(=O)(=O)c2cccc(OC)c2)sc2c1CCC2	G9a inh inconclusive, Sfp inh 2.8µM, L3MBTL1 inh inconclusive, JMJD2A Tudor inh inconclusive | Sfp PPTase conf 26µM
Cc1sc2nc(SCc3nc(-c4cccs4)no3)n(-c3ccccc3)c(=O)c2c1C	Sfp inh 4µM | Sfp PPTase conf 5.9µM | Sfp PPTase gel inactive
CC1=CSC2=NC(=O)/C(=C\c3cccn3-c3ccc([N+](=O)[O-])cc3)C(=N)N12	Sfp inh 1µM, JMJD2A Tudor inh inconclusive | Sfp PPTase conf 37µM | Sfp PPTase gel inactive
Cc1ccc(-c2nn[nH]n2)o1	Sfp inh 25µM, JMJD2A Tudor inh inconclusive | Sfp PPTase conf 12µM | Sfp PPTase gel inactive
CCOC(=O)c1c(NC(=O)c2ccccc2Cl)sc2c1CCc1ccccc1-2	G9a inh 4.5µM, Sfp inh 11µM | Sfp PPTase conf 9.4µM
COC(=O)c1ccccc1NC(=O)Cn1nnc2sc(-c3ccccc3)cc2c1=O	none (no result: Sfp inh, L3MBTL1 inh)
CCOC(=O)c1c(C)oc2c1c1c(c3ccccc32)OCN(Cc2cccnc2)C1	BAZ2B block inconclusive, G9a inh inconclusive, Sfp inh inconclusive, JMJD2A Tudor inh inconclusive
COc1ccc(C(=O)Nc2ccc(N3CCN(C(=O)c4cccs4)CC3)cc2)cc1Br	none (no result: G9a inh, L3MBTL1 inh)
CN(c1cccc(Cl)c1)S(=O)(=O)c1cccc(C(=O)NCc2ccncc2)c1	G9a inh inconclusive (no result: Sfp inh)
Cc1cccc(CSc2nnc3[nH]c(=O)cc(-c4ccccc4)n23)c1	none (no result: Sfp inh, L3MBTL1 inh)
CCCCN(CCCC)CC(O)c1cc(Cl)cc2c1-c1ccc(Cl)cc1/C2=C/c1ccc(Cl)cc1 (stereo not given)	Sfp inh 45µM (no result: BAZ2B block, HP1b chromo inh, L3MBTL1 inh, JMJD2A Tudor inh) | Sfp PPTase conf 42µM | Sfp PPTase gel inconclusive
Cc1ccc(C)c(N2CCN(C(=O)c3ccc(CS(=O)Cc4cccc(Cl)c4)o3)CC2)c1 (stereo not given)	BAZ2B block inconclusive, G9a inh inconclusive, JMJD2A Tudor inh inconclusive (no result: L3MBTL1 inh)
O=C(CSc1nc2scc(-c3ccco3)c2c(=O)n1-c1ccccc1)NCC1CCCO1 (stereo not given)	BAZ2B block 35µM, G9a inh 8.9µM, Sfp inh 1.3µM, L3MBTL1 inh inconclusive, JMJD2A Tudor inh inconclusive | Sfp PPTase conf 42µM
CCN1CCN(C(=S)c2ccc(OC)cc2)CC1	G9a inh 11µM, Sfp inh 11µM | Sfp PPTase conf 15µM | Sfp PPTase gel inactive
COC(=O)c1ccc(-c2nc(O)c(C)s2)cc1	BAZ2B block inconclusive, G9a inh 7.1µM, Sfp inh 14µM, HP1b chromo inh inconclusive | Sfp PPTase conf 47µM
CC(=O)NS(=O)(=O)c1ccc(NC(=O)c2cc3c(=O)n4ccccc4nc3s2)cc1	none (no result: G9a inh)
Cc1cccc(CNc2cc(-c3ccc(N(C)C)cc3)ncn2)c1	none (no result: BAZ2B block, G9a inh, HP1b chromo inh, L3MBTL1 inh, JMJD2A Tudor inh)
O=C(CSC1=NCCS1)Nc1ccc(F)cc1	none
O=C(O)Cc1ccc(NC(=O)Nc2ccc(Br)cc2)cc1	Sfp inh 40µM | Sfp PPTase conf inconclusive
Oc1cc2c(cc1O)[C@H]1c3ccc(O)c(O)c3OC[C@@]1(O)C2	BAZ2B block 35µM, Sfp inh 4µM, HP1b chromo inh inconclusive, L3MBTL1 inh 35µM, JMJD2A Tudor inh 1.3µM | Sfp PPTase conf 8.3µM | Sfp PPTase gel 2.1µM
CC[C@@]1(C(=O)OC)N[C@H](CN(C)S(=O)(=O)c2ccc(C(F)(F)F)cc2)[C@@H]2C(=O)N(C)C(=O)[C@@H]21	none (no result: BAZ2B block, G9a inh, Sfp inh)
Cc1cccc(Nc2nc(NCc3ccco3)c3ccccc3n2)c1	BAZ2B block inconclusive, G9a inh 18µM, Sfp inh 2.5µM, JMJD2A Tudor inh inconclusive | Sfp PPTase conf 37µM | Sfp PPTase gel inactive
CCN(CC)c1ccc(/C=C/c2nc3ccccc3s2)cc1	Sfp inh 18µM (no result: HP1b chromo inh, JMJD2A Tudor inh) | Sfp PPTase conf 33µM | Sfp PPTase gel inactive
COc1ccccc1CNC(=O)C1CCC(CNS(=O)(=O)c2ccc3c(c2)CCCC(=O)N3)CC1 (stereo not given)	none (no result: Sfp inh, L3MBTL1 inh)
S=C(Nc1ccccn1)c1ccccn1	BAZ2B block 10µM, G9a inh inconclusive, Sfp inh 2.8µM, HP1b chromo inh 13µM, JMJD2A Tudor inh 5µM (no result: L3MBTL1 inh) | Sfp PPTase conf 53µM
NC(=O)CSc1nc2scc(-c3ccco3)c2c(=O)n1-c1ccccc1	BAZ2B block inconclusive, G9a inh inconclusive, Sfp inh 6.3µM, HP1b chromo inh inconclusive, JMJD2A Tudor inh 45µM (no result: L3MBTL1 inh) | Sfp PPTase conf 15µM
